An excerpt weighted towards active compounds, which were near 2.4% of everything screened.
POLI inh = qHTS for Inhibitors of Polymerase Iota | Potency, µM (titrated, usually from 115 µM), actives largely listed as inhibitors | Pol iota fluorescent replication assay, 10 min | DNA polymerase iota (Homo sapiens), Q9UNA4 | 390,000 compounds, 1% hits
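Fluorescent replication assay read twice, at 0 min and 10 min after adding 50 nM (final) substrate. Enzyme (10 nM) and compounds were first incubated 15 min at room temperature; enzyme-free buffer wells were negative controls.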
Pol kappa inh-1 = qHTS for Inhibitors of Polymerase Kappa; Potency, µM (top dose mostly 107 µM), usual class: inhibitors; purified Pol kappa, fluorescent DNA synthesis assay, 10 min; DNA polymerase kappa (Homo sapiens), Q9UBT6; 400,000 compounds, 0.53% hits
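10 nM Pol kappa preincubated 15 min at room temperature with compounds, then reaction started with substrate at 50 nM final. Fluorescence read kinetically at 0 and 10 min; buffer-only wells served as negative control.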
Pol beta inh = qHTS Assay for Inhibitors of DNA Polymerase Beta; Pol beta primer extension/strand displacement, fluorescence kinetic; Potency, µM (series often up to 114 µM), actives largely listed as inhibitors; 340,000 compounds, 1.3% hits
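Values derive from four-parameter Hill fits of normalized kinetic data: reads at 0 and 10 min following addition of 50 nM substrate to 10 nM Pol beta preincubated 15 min with compound.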
GLS inh = qHTS for Inhibitors of Glutaminase (GLS). Glutaminase kidney isoform, mitochondrial (Homo sapiens), O94925. GLS enzymatic activity, qHTS titration. Potency, µM (doses to about 45.5 µM), hits mostly inhibitors. 410,000 compounds, 0.21% hits. AID 624170, 2012
Target sequence (O94925 whole entry, looked up, canonical isoform): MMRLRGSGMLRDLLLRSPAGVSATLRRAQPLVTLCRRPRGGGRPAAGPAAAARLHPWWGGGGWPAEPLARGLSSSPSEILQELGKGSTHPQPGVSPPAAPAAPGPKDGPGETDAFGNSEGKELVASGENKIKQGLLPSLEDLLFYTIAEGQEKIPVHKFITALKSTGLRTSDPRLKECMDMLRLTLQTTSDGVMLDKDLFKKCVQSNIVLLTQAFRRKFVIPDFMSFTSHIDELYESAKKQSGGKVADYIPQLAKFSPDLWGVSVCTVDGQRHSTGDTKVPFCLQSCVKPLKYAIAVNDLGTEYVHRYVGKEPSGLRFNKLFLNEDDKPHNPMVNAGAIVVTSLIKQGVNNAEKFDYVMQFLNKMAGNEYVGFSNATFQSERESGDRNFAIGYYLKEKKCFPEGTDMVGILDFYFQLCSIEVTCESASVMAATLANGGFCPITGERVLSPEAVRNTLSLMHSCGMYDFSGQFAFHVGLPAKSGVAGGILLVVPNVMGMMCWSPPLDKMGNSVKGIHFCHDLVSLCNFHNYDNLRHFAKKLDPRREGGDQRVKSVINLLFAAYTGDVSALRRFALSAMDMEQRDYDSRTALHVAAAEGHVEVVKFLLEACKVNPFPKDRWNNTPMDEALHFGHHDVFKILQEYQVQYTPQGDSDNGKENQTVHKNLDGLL
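hKGA in 45 mM KH2PO4 (pH 8.2), 0.02% Tween-20 with compound, then 1mM L-Glutamine (stock as added) plus glutamate oxidase/HRP/Amplex red coupling mix. Fluorescence read initially and after 30 min at RT; signal change reflects glutamate formation.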
KAT2A inh = qHTS Assay for Inhibitors of GCN5L2. Histone acetyltransferase KAT2A (Homo sapiens), Q92830. GCN5L2 HAT assay, ThioGlo1 CoA-SH fluorescence. Potency, µM (series often up to 58.9 µM), actives largely listed as inhibitors. 390,000 compounds, 0.21% hits. AID 504327, 2011
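Fluorescence readout, Ex340nm/Em540nm: ThioGlo1 (50uM final) reacts with free CoA thiol released as 20nM GCN5L2 acetylates H3(1-25) peptide (75uM) using acetyl-CoA (70uM). Compound and enzyme sat 15 min beforehand; 20 min room-temperature reaction.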
Pol eta inh-1 = qHTS for Inhibitors of Polymerase Eta; AID 588591, 2011; recombinant Pol eta, fluorescent DNA replication assay; Potency, µM (highest dose often 114 µM), most hits filed as inhibitors; DNA polymerase eta (Homo sapiens), Q9Y253; 390,000 compounds, 1.2% hits
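Pol eta (10 nM) was preincubated with compounds for 15 min at room temperature, after which fluorescent replication substrate (50 nM final) was added to start the reaction. Fluorescence was read kinetically at 0 and 10 min.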
HEK293 tox = Secondary Assay for Inhibitors of Human Galactokinase (GALK): HEK-293 Cell Viability Assay. HEK-293 viability, ATP luminescence (CellTiter-Glo), 24/48 h. shares compounds with Pol eta inh-1. 170 compounds, 10% hits. Potency, µM (top dose mostly 46.1 µM), most hits filed as inhibitors
Pol kappa inh-2 = qHTS for Inhibitors of Polymerase Kappa: Confirmatory Assay for Cherry-picked Compounds; purified Pol-kappa, fluorescent strand-displacement substrate; AID 720501, 2013; 920 compounds, 76% hits; Potency, µM, hits mostly inhibitors; shares compounds with Pol eta inh-1
Pol eta inh-2 = qHTS for Inhibitors of Polymerase Eta: Confirmatory Assay for Cherry-picked Compounds. shares compounds with Pol eta inh-1. Pol eta primer extension, TAMRA/BHQ fluorescence, 10 min. Potency, µM, usual class: inhibitors. 2,600 compounds, 64% hits. AID 720502, 2013
A number is an active result; n = inactive; u = inconclusive; x = not tested or not shown; [ ] = remark or other dose. Calls come from the whole dose curve; as a rule, active = well fitted curve in the direction sought with a large enough effect; inconclusive = small, poorly fitted or top-dose-only effect, or another doubt; inactive = no such curve, though single readings can be large; an effect the other way counts as inactive or inconclusive.

SMILES	POLI inh	Pol kappa inh-1	Pol beta inh	GLS inh	KAT2A inh	Pol eta inh-1	Pol eta inh-2	others
CC1(C)CC(=O)c2cc(C(=O)NCCc3ccccc3)c(=O)[nH]c2C1	n	n	x	x	x	x	x
Cc1cc2c(c(C)c1Cl)C(c1ccc3c(c1)OCO3)CC(c1ccccc1)O2 (stereo not given)	n	n	x	x	x	x	x
Cc1cc(C(=O)N2CCN(C(c3ccccc3)c3ccccc3)CC2)no1	n	n	n	n	n	n	x
Cc1ccccc1N1C(S)=C(C#N)C(=O)NC1c1cccs1 (stereo not given)	u	n	n	n	n	u	x
O=C1C=C(c2ccc3cc[nH]c3c2)C[C@@H](c2ccc3c(c2)OCO3)C1	14.1µM	79.4µM	x	n	n	22.4µM	75.7
CCc1sc(/C=C(/C#N)C(N)=S)cc1[N+](=O)[O-]	u	n	u	n	u	20µM	43
COc1ccc(Cn2c(SCc3ccc(C(=O)NC4CCCCC4)cc3)nc3cccnc32)cc1	n	n	u	n	n	n	x
Cc1ccc2nc(-c3cccc(NC(=O)CSc4ccc(Cl)cc4)c3)oc2c1	n	n	n	n	n	x	x
Cc1oc2c(c1C(=O)Nc1cccc(C(=O)O)c1)CCCC2	79.4µM	n	u	n	n	50.1µM	u
N=C1/C(=C/c2ccc(Br)o2)C(=O)N=C2SC(CC(=O)N3CCCC3)=NN12	18µM	35µM	8.9µM	n	u	8.9µM	38
Cn1nnnc1SCC1=C(C(=O)O)N2C(=O)C(NC(=O)C3CC3c3ccccc3)C2SC1 (stereo not given)	14µM	u	32µM	n	n	14µM	48	Pol kappa inh-2=67
Cc1ccc(NC(=O)c2c(NC(=O)C(F)(F)F)sc3c2CCCCC3)cc1	u	u	u	n	n	50µM	u
CCOc1ccc(CNC(=O)c2ccc3nc(CC)c(CC)nc3c2)cc1	n	n	n	n	n	n	x
COc1cccc2cc(C(=O)N(Cc3cccs3)Cc3cccs3)c(=O)oc12	n	n	x	x	x	x	x
CC(C)(C)C(=O)Nc1ccc2c(c1)C(=O)C(=O)c1ccccc1-2	1.41µM	n	x	x	x	x	x	HEK293 tox=5.6µM
Cc1cccc(NS(=O)(=O)c2cc(C(=O)NCc3ccccn3)ccc2C)c1	n	n	n	n	n	n	x
CSc1nc(N)c2ncn([C@@H]3O[C@H](COP(=O)(O)OP(=O)(O)O)C(O)[C@H]3O)c2n1 (stereo not given in full)	x	n	x	x	n	x	x
O=C1NC(=S)S/C1=C\c1ccc(SCc2ccccc2)o1	7.94µM	25.1µM	14.1µM	u	n	17.8µM	u
O=C(NCc1ccc(Cl)cc1)c1ccc2c(c1)NC(=O)C(CS(=O)(=O)Cc1ccc(F)cc1Cl)N2 (stereo not given)	n	n	n	n	n	u	x
O=C(CCS(=O)(=O)c1ccc(Br)cc1)Nc1cc(F)ccc1F	n	u	17.8µM	u	n	u	x	Pol kappa inh-2=42.3
C[C@@H](C(=O)Nc1nc(-c2ccccn2)cs1)N1C(=O)C2CCCCC2C1=O (stereo not given in full)	7.1µM	n	13µM	n	u	13µM	u
O=C(Nc1ccc(Cl)cc1C(=O)O)c1ccc2c(c1)C(=O)N(Cc1ccco1)C2=O	35.5µM	u	u	u	n	79.4µM	u
Cn1c(=O)c2sccc2n2c(CCC(=O)N3CCN(c4ccc(F)cc4)CC3)nnc12	n	n	n	x	n	x	x
CSCCC(NC(=O)[C@H](Cc1c[nH]c2ccccc12)NC(=O)CNC(=O)[C@H](CCSC)NC(=O)[C@H](Cc1ccc(OS(=O)(=O)O)cc1)NC(=O)[C@@H](N)CC(=O)O)C(=O)N[C@@H](CC(=O)O)C(=O)N[C@@H](Cc1ccccc1)C(N)=O (stereo not given in full)	x	x	x	n	x	x	x
COc1ccc2cc3c(N)nn(C(=O)c4ccccc4[N+](=O)[O-])c3nc2c1	n	n	n	n	n	n	x
SMILES	POLI inh	Pol kappa inh-1	Pol beta inh	GLS inh	KAT2A inh	Pol eta inh-1	Pol eta inh-2	others
Cc1c(C(=O)O)c(O)cc2c1C(=O)c1c(O)c([C@@H]3O[C@H](CO)[C@@H](O)[C@H](O)[C@H]3O)c(O)c(O)c1C2=O	u	50µM	x	n	n	u	u	Pol kappa inh-2=42
CCc1cccc(NC(=O)CN2C(=O)CCc3cc(S(=O)(=O)N4CCOCC4)ccc32)c1	n	n	n	n	n	n	x
COc1ccc(NC(=O)/C(C#N)=C/c2ccc(C)o2)cc1	n	n	n	n	n	n	x
CC1(C)CC(=O)C2=C(C1)NC(Nc1nc3ccccc3o1)=NC21CCCCC1	n	n	n	n	n	n	x	HEK293 tox=n
O=C(N/N=C/c1cc(Br)c(O)c(Br)c1)c1cc2c(ccc3ccccc32)o1	u	20µM	u	n	u	17.8µM	84.9
CSc1ccc(/C=C2\C=Cc3ccccc32)cc1	n	n	x	x	x	x	x
CCC(=O)Nc1sc2c(c1C(N)=O)CCN(C(C)=O)C2	n	n	n	n	n	n	x
COc1cc(/C=C2\SC(=S)N(NC(=O)c3ccccc3O)C2=O)ccc1O	14µM	u	u	u	n	u	x	Pol kappa inh-2=42
Cn1c(=O)oc2cc(S(=O)(=O)NCCC(=O)Nc3ccc4c(c3)OCCO4)ccc21	u	n	n	n	n	n	x
Cc1cc(C)nc(NS(=O)(=O)c2ccc(-n3cccc3)cc2)n1	u	79µM	32µM	n	u	10µM	54
Nc1cc([N+](=O)[O-])cc(N)c1N	n	n	x	x	x	x	x
CN(C(=S)NC(=O)c1ccc(F)cc1)C1CCCCC1	n	n	n	n	n	n	x
Cc1cc(/C=C\c2nc(O)c([N+](=O)[O-])c(=O)[nH]2)c(C)n1-c1ccccc1	28.2µM	89.1µM	25.1µM	n	n	22.4µM	u
O=c1[nH]c(/C=C\c2ccc(O)c(O)c2)nc(O)c1[N+](=O)[O-]	u	u	25.1µM	7.94µM	n	u	75.7	Pol kappa inh-2=16.8
Cc1ccc(/C=C2\Oc3c(ccc(O)c3CN3CCN(CCO)CC3)C2=O)cc1	n	n	n	n	n	n	x
CC(=O)N1CCCc2cc(S(=O)(=O)N3CCC(C(=O)NCCC(C)C)CC3)ccc21	n	n	n	n	n	n	x
Cc1cc(NS(=O)(=O)c2ccc(NC(=O)Cc3cccs3)cc2)no1	n	n	u	n	n	n	x
O=C(Cc1ccc(Oc2ccccc2)cc1)NO	n	n	x	x	x	x	x

Bioassay records as filed in PubChem BioAssay.
